Sampled rows, rich in hits. Any-hit rate of the full collection: about 6.3%.
Mdm2 MdmX PPI: inhibitors of human Mdm2-MdmX association, primary screen, cell-based, luminescence, split luciferase, SaOS-2, uHTS | hit rate 3% among 330,000 | Protein Mdm4 (Homo sapiens) + E3 ubiquitin-protein ligase Mdm2 (Homo sapiens), … | AID 485346, 2010 | SaOS-2 split-luciferase Mdm2/MdmX complementation | inhibition, % at 8 µM;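 active = inhibition of at least 50% at 8 µM in the primary screen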
Target sequence (O15151 whole entry, looked up): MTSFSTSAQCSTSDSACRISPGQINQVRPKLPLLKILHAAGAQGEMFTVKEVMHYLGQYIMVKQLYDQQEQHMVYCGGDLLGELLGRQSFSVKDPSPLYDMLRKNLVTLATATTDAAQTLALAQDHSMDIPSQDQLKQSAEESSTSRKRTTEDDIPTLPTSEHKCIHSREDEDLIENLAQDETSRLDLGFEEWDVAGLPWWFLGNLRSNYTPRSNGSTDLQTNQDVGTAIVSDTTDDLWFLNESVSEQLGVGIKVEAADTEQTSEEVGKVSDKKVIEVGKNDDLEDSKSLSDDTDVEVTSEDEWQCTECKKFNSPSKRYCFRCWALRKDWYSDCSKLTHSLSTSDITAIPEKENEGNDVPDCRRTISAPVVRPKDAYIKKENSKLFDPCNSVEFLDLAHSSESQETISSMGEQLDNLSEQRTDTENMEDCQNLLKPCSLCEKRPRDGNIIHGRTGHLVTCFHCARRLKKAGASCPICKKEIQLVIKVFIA
Target sequence (Q00987 whole entry, looked up): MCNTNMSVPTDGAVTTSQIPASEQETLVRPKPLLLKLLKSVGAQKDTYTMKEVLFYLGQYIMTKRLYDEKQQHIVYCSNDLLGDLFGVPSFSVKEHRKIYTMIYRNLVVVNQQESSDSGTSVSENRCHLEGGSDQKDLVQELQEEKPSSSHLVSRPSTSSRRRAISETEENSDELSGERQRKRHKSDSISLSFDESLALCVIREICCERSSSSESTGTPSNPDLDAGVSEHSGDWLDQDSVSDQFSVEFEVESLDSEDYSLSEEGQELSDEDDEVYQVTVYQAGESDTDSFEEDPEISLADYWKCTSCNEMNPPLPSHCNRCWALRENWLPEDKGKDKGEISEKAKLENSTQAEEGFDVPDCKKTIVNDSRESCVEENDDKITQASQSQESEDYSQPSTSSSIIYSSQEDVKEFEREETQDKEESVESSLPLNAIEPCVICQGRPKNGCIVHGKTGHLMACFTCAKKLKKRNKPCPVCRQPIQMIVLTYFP
TIM10 inh: growth inhibitors of isogenic TIM10 control yeast, primary screen, counter-screen for tim10-1 yeast inhibitor project, luminescence, uHTS | inhibition, % at 10 µM | S. cerevisiae TIM10 strain growth, BacTiter-Glo luminescence, 24 h | hit rate 1.4% among 330,000;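 active = inhibition of 40% or more at the single tested concentration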;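 also: wild-type TIM10 isogenic control strain grown at permissive 25 °C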
tim23-1 inh: growth inhibitors of tim23-1 mutant yeast, primary screen, luminescence, uHTS; S. cerevisiae tim23-1 growth, BacTiter-Glo luminescence, 24 h; hit rate 1.3% among 330,000; inhibition, % at 20 µM;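 active = growth inhibition of the mutant yeast at or above 50%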;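 also: temperature-sensitive mutant grown at 25 °C; plate controls were DMSO-treated mutant yeast for no effect and medium wells lacking yeast for full effect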
tim10-1 inh: growth inhibitors of tim10-1 mutant yeast, primary screen, luminescence, uHTS. inhibition, % at 20 µM. hit rate 2.2% among 330,000. S. cerevisiae tim10-1 ts strain growth, BacTiter-Glo, 24 h;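 active = inhibition of at least 40%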;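 also: mutant grown at 25 °C; 0% = DMSO wells with yeast and 100% = wells holding no yeast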
MPTP inh: mitochondrial permeability transition pore inhibitors, primary screen, biochemical, isolated mouse mitochondria, absorbance; Ca2+ swelling absorbance, 30 min; inhibition, % at 10 µM; hit rate 1.4% among 360,000; AID 602449, 2012;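 active = inhibition of 50% or more, scaled per plate between neutral and stimulator controls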;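 also: 0% = DMSO wells given calcium and 100% = 1 mM EGTA wells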
Mdm2-MdmX conf: Mdm2-MdmX complex disruptors, retested hits, confirmation, luminescence, single concentration | shares compounds with Mdm2 MdmX PPI | Mdm2-MdmX binding, luminescent assay | inhibition, % at 8 µM | hit rate 55% among 10,000 | AID 489028, 2010; in the data active = inhibition above about 40%
Full FLuc ctr: full-length luciferase signal inhibition, confirmation, counter-screen for Mdm2/MdmX interaction inhibitor project, cell-based, single concentration, SaOS-2. inhibition, % at 8 µM. shares compounds with Mdm2 MdmX PPI. AID 504607, 2011. SaOS-2 full-length luciferase counterscreen, luminescence. hit rate 77% among 6,200;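 active = mean inhibition at 8 µM reaching about 37%, which flags the compound as non-specific, limit read from the data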;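 also: p53-null SaOS-2 cells with luciferase driven by a doxycycline-inducible promoter; compound on cells about two nights before reading with doxycycline added after day one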
* = called active by the depositor; . = no result shown.

SMILES | Mdm2 MdmX PPI | TIM10 inh | tim23-1 inh | tim10-1 inh | MPTP inh | Mdm2-MdmX conf | Full FLuc ctr
Cc1ccc(S(=O)(=O)n2nc(-n3c(C)ccc3C)c3c(F)cccc32)c2ccccc12 | 50.1* | -3.0 | 7.5 | -9.6 | 1.7 | 3.4 | .
COc1ccc2nc(Nc3ccc4c(c3)OCO4)sc2c1 | 21.0 | 0.7 | 7.7 | 21.6 | -0.5 | . | .
CCOCc1nnc(NC(=O)c2c(-c3ccccc3)noc2C)s1 | 13.4 | -7.2 | -3.4 | -3.2 | -0.2 | . | .
CC1(C(=O)NS(=O)(=O)c2ccc(F)cc2F)CCN1C(=O)C/C=C/c1ccccc1 (centres undefined) | . | . | . | . | 0.1 | . | .
CCCCCCCn1c(NC(=O)CC)nc2ccccc21 | 77.3* | 16.7 | 32.9 | 34.6 | 3.0 | 41.5* | 51.5*
O=[N+]([O-])c1c(Nc2ccccc2O)cc(Cl)c2nonc12 | 94.8* | 30.9 | 36.8 | 33.9 | 1.1 | 99.8* | 53.9*
COc1cccc(C(=O)Nc2ccc3nc(N4CCN(c5ncccn5)CC4)cc(C)c3c2)c1OC | 97.9* | 17.5 | 8.3 | 24.6 | . | 88.2* | 6.8
CN(c1ccccc1)S(=O)(=O)c1ccc(Cl)nc1 | 14.5 | -9.7 | 16.1 | -4.2 | -2.3 | . | .
CC(=O)Nc1sc(N/N=C\c2ccccc2Cl)nc1-c1cccs1 | 50.5* | 26.4 | 10.6 | 19.7 | 1.0 | 60.8* | 96.5*
CS(=O)(=O)c1nc(-c2ccc(Br)cc2)cc(-c2ccccc2)c1C#N | 100.5* | 30.4 | 26.2 | 36.4 | 1.0 | 76.1* | 51.5*
O=C(O)C1C2C=CC(C3CC23)C1C(=O)NCCc1ccccc1 (centres undefined) | -5.7 | 5.7 | -5.4 | 5.6 | -15.0 | . | .
S=c1nc(-c2ccccc2)n(-c2ccccc2)[nH]1 | -16.5 | 14.3 | -0.6 | -1.7 | 1.1 | . | .
O=C(Nc1cccc(/C=C/c2ccccn2)c1)c1ccc(-n2cncn2)c([N+](=O)[O-])c1 | 62.0* | -15.5 | -9.2 | -9.2 | -1.0 | 37.9 | .
COc1ccc(CNCCC(c2ccccc2)c2ccc(OC(C)C)cc2)cc1OC (centres undefined) | 75.0* | 25.7 | 10.7 | 26.6 | 10.2 | 26.3 | .
O=C(NCc1cc(C(F)(F)F)ccc1Cl)c1cccc2c1C(=O)c1ccc(Cl)cc1S2(=O)=O | 54.2* | -6.1 | 11.9 | -1.3 | . | 1.4 | .
CCN(CC)C(=O)[C@H]1CC(CC(=O)NCC23CC4CC(CC(C4)C2)C3)C(=O)N2CCc3c([nH]c4ccccc34)[C@]12C (some centres undefined) | 69.4* | 13.0 | 23.9 | 10.5 | -0.8 | 23.1 | .
Cc1cc(NC(=O)CSc2nc(-c3ccco3)cc(C(F)(F)F)n2)n(-c2ccccc2)n1 | 54.0* | -20.5 | 13.0 | 17.2 | 0.3 | 56.4* | 54.4*
COc1ccc2nc(Nc3nc(CSc4nc5ccccc5[nH]4)cc(=O)[nH]3)nc(C)c2c1 | 65.4* | 5.1 | 1.9 | 6.9 | 1.9 | 52.2* | 46.2*
CC(C)(C)c1ccc(Cn2c(=O)cnc3ccccc32)cc1 | 71.5* | 12.7 | 31.3 | 38.6 | 12.7 | 77.3* | 25.9
O=C(Nc1cc(Br)ccc1O)C1CC(c2c(F)cccc2Cl)=NO1 (centres undefined) | 9.1 | 24.5 | 37.8 | 21.2 | 3.1 | . | .
CCOC(=O)c1c(NC(=O)/C=C\C(=O)O)sc(C)c1-c1ccccc1 | -0.4 | 12.1 | 20.7 | 13.6 | 48.6 | . | .
COC(=O)c1cc2sccc2n1Cc1nc(-c2ccc(Cl)cc2)oc1C | 51.5* | -13.6 | -5.1 | 15.0 | 1.2 | 14.9 | .
O=C(Nc1ccc2c(c1)OCO2)N1CCOCC1 | 1.1 | -5.7 | 16.6 | -1.5 | 1.0 | . | .
